Compounds without any hit were thinned out: in the full panel of roughly 79,000, 15% have a hit. Values without a mark were called inactive. The source made the active and inactive calls. No stated cut-off is given here; in the data, active means growth inhibition above about 70%; inactive means the rest.
Key:
[1] = NCI Yeast Anticancer Drug Screen. Data for the rad50 strain (AID 155);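 further: 0% = growth of vehicle-only cultures of the same strain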; conditions: S. cerevisiae rad50 strain growth inhibition, hits give high values
Outline: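 Inhibition values express reduced yeast growth in compound-treated cultures relative to vehicle-treated controls.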

[2] = NCI Yeast Anticancer Drug Screen. Data for the mec2-1 strain (AID 157); conditions: S. cerevisiae mec2-1 strain, hits give high values
Outline: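 Using mec2-1 yeast: add compound, measure growth, express inhibition versus vehicle-treated cultures.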

[3] = NCI Yeast Anticancer Drug Screen. Data for the sgs1 mgt1 strain (AID 161);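 further: 0% = growth of cultures given vehicle only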; conditions: S. cerevisiae sgs1 mgt1 strain, hits give high values
Outline: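 Growth of a repair-deficient yeast mutant was monitored after compound treatment and expressed as inhibition relative to vehicle-treated cultures.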

[4] = NCI Yeast Anticancer Drug Screen. Data for the cln2 rad14 strain (AID 165);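 further: 0% = growth equal to vehicle treated cultures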; conditions: S. cerevisiae cln2 rad14 strain, hits give high values
Outline: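 Yeast strain cln2 rad14, bearing defects in cell cycle control and DNA repair, serves as the test system; values reflect growth inhibition compared with vehicle.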

[5] = NCI Yeast Anticancer Drug Screen. Data for the bub3 strain (AID 167); conditions: S. cerevisiae bub3 mutant strain, hits give high values
Outline: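 Steps: expose the mutant yeast strain to compound; grow alongside vehicle-treated cultures; measure growth; express inhibition against the vehicle cultures.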

[6] = NCI Yeast Anticancer Drug Screen. Data for the mlh1 rad18 strain (AID 175); conditions: S. cerevisiae mlh1 rad18 strain growth inhibition, hits give high values
Outline: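 Steps: expose repair-defective yeast to compound; measure growth; express inhibition against vehicle-treated controls.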

[7] = at 5.0 µM (retest, dose inferred, filed as 0.5)
[8] = at 50.0 µM (retest, dose inferred, filed as 5.0)

Row | SMILES | growth inhibition [1, 7] | growth inhibition [1, 8] | growth inhibition ([1]; at 50.0 µM) | growth inhibition [2, 7] | growth inhibition [2, 8] | growth inhibition ([2]; at 50.0 µM) | growth inhibition [3, 7] | growth inhibition [3, 8] | growth inhibition ([3]; at 50.0 µM) | growth inhibition [4, 7] | growth inhibition [4, 8] | growth inhibition ([4]; at 50.0 µM) | growth inhibition [5, 7] | growth inhibition [5, 8] | growth inhibition ([5]; at 50.0 µM) | growth inhibition [6, 7] | growth inhibition [6, 8] | growth inhibition ([6]; at 50.0 µM)
1 | C/C(=N\NC(=S)Nc1ccc(C(=O)O)cc1C)c1ccc2ccccc2n1 | 1% | 55% | 86.2% (active) | 20% | 62% | 97.8% (active) | -3% | 42% | 81.6% (active) | 11% | 30% | 33% | 0% | 45% | 34% | -1% | 49% | 91.7% (active)
2 | Cc1ncc(Br)c(C(=O)O)n1 | 0% | -7% | 6.65% | 1% | 3% | 19.3% | 5% | -3% | 3.1% | -5% | 1% | 34.2% | -4% | -6% | 0.75% | -1% | -8% | 52.9%
3 | CCc1c(C(=O)OC)c(C(=O)OC)c(-c2ccccc2)n1CCn1c(CC)c(C(=O)OC)c(C(=O)OC)c1-c1ccccc1 | -2% | 82% (active) | 50.1% | -2% | 64% | 38.2% | -2% | 74% (active) | 28.6% | 1% | 52% | 25.5% | 1% | 83% (active) | 98.5% (active) | 2% | 54% | 40.4%
4 | NC(=O)NCCCCC1NC(=S)N(c2ccccc2)C1=O (stereo not given) | -5% | -4% | -3.85% | -8% | -16% | -3.45% | -7% | 47% | 29.8% | -3% | -3% | -4.9% | -9% | -7% | 5.05% | -9% | -8% | -12.3%
5 | Oc1ccccc1C(c1cc2c(cc1O)OCO2)N1CCOCC1 (stereo not given) | -23% | 99% (active) | 87.3% (active) | -28% | 100% (active) | 88.7% (active) | -51% | 99% (active) | 89.8% (active) | -12% | 99% (active) | 91% (active) | -34% | 99% (active) | 91.3% (active) | 1% | 99% (active) | 91.9% (active)
6 | COC(=O)C(=[N+]=[N-])C(=O)c1ccc(Cl)cc1 | 2% | 30% | 81% (active) | 2% | 13% | 96.2% (active) | 2% | 40% | 50.7% | 0% | 19% | 44.4% | -14% | -14% | 28.9% | -3% | 18% | 40.5%
7 | CC(C)[C@@H]1CC[C@@H](C)C[C@H]1OC(=O)NN | -8% | 72% (active) | 89.5% (active) | -30% | 53% | 90.3% (active) | -8% | 70% (active) | 91.2% (active) | 1% | -2% | 59.6% | 6% | 84% (active) | 80.5% (active) | -6% | 68% | 95.3% (active)
8 | COc1c(OC)c(C2(O)C(=O)N(C)c3ccccc32)c(OC)c(OC)c1C1(O)C(=O)N(C)c2ccccc21 (stereo not given) | -1% | 2% | 7.2% | -2% | 12% | 3.9% | -3% | 1% | -4.9% | -10% | -2% | -0.05% | -3% | -2% | 4.85% | -1% | 22% | 7.15%
9 | O=C(Nn1cc(F)c(=O)[nH]c1=O)C12CC3CC(CC(C3)C1)C2 | 41% | 92% (active) | 21.8% | 20% | 96% (active) | 51.4% | 42% | 96% (active) | 91.4% (active) | 20% | 52% | 86.1% (active) | 41% | 90% (active) | 87.5% (active) | 41% | 97% (active) | 57.9%
10 | C=CCOCC(C)OC(=O)C(C)C (stereo not given) | -162% | -158% | 55.7% | -46% | -52% | -6.9% | -63% | -63% | 18.3% | -60% | -62% | 49% | -71% | -78% | 11.8% | -140% | -117% | 63.2%
